Experimental data from PubChem BioAssay (NCATS).
Results filed as inconclusive are left out. Active and inactive are the calls of the source. Calls come from the whole dose curve; as a rule, active = well fitted cell-killing curve with a large enough effect; inconclusive = small, poorly fitted or top-dose-only effect; inactive = flat fitted curve, though single readings scatter.

Key:
[1] = Cell Viability - LYMP2-012 (AID 982);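 note: cellular ATP by luciferase luminescence where a drop means cytotoxicity; cells exposed to compound for one day before reading; nearly all actives have a fitted effect of over 55% in size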
[2] = Cell Viability - LYMP2-014 (AID 983); note: series mostly up to about 92 µM; nearly all actives have a fitted effect of over 50% in size
Method in brief: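 Intracellular ATP loss, read by luciferase luminescence, measures acute cytotoxicity after 24 h compound exposure of lymphoblastoid LYMP2-014 cells (2500/well, 37 C). Concentration-response data fitted to the Hill equation for AC50.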

[3] = Cell Viability - LYMP2-016 (AID 984);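 note: cells exposed to compound for 24 hours at 37 °C; nearly all actives have a fitted effect of over 55% in size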
Method in brief: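 Concentration-dependent ATP depletion measured in LYMP2-016 lymphoblastoid cells, 24 h, 37 C; luciferase-based luminescent detection; Hill-equation AC50.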

[4] = Cell Viability - LYMP2-018 (AID 985); note: nearly all actives have a fitted effect of over 50% in size
Method in brief: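 Viability read as CellTiter-Glo luminescence (cellular ATP) after 24 hr compound exposure at 37 C of 2500 LYMP2-018 lymphoblastoid cells/well, pre-plated 5 hr. Hill-equation modelling gave AC50.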

[5] = Cell Viability - LYMP2-020 (AID 986); note: series mostly up to about 92 µM; nearly all actives have a fitted effect of over 55% in size
Method in brief: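 Cytotoxicity in qHTS format: luminescent ATP readout from CellTiter-Glo after 24 h compound exposure at 37 C in complete medium. LYMP2-020 lymphoblastoid cells were seeded at 2500/well; concentration-response data fitted to the Hill equation for AC50.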

[6] = Cell Viability - LYMP2-022 (AID 987); note: nearly all actives have a fitted effect of over 55% in size
Excerpt: NIH Chemical Genomics Center [NCGC]
NIH Molecular Libraries Screening Centers Network [MLSCN]
National Institutes of Environmental Health Sciences [NIEHS]
National Toxicology Program [NTP]
We have developed a 1536-well cell-based assay for quantitative high throughput screening (qHTS) against a number of cell lines to determine in vitro cytotoxicity of small molecules. This particular assay uses a human lymphoblastoid cell line (LYMP2-022) purchased from Coriell Institute for Medical Research.
NCGC Assay Protocol Summary:
The CellTiter-Glo luminescent cell viability assay (Promega) is a homogeneous method to measure the number of viable cells in culture. The end point readout of this assay is based on quantitation of intracellular ATP, an indicator of metabolic activity, using the luciferase reaction. […]
Using the CellTiter-Glo luminescent cell viability assay, the amount of cellular ATP was measured in the lymphoblastoid cell line with complete culture medium following compound treatment for 24 hours. […] Library compounds were measured for their ability to cause acute toxicity in the cell line, as reflected by a decrease in intracellular ATP levels, in a concentration-dependent manner. […] AC50 values were determined from concentration-response data modeled with the standard Hill equation. […]
8. Detection; Luminescence; Viewlux plate reader […]

[7] = Cell Viability - LYMP2-024 (AID 988); note: nearly all actives have a fitted effect of over 60% in size
Method in brief: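 Cytotoxicity was taken as a decrease in ATP (CellTiter-Glo luminescence) after 24 hr compound exposure at 37 C of LYMP2-024 lymphoblastoid cells, 2500 cells/well. Concentration-response data were fitted to the Hill equation to give AC50.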

[8] = Cell Viability - LYMP2-026 (AID 989); note: nearly all actives have a fitted effect of over 50% in size
Method in brief: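 Cytotoxicity read as ATP-dependent luminescence (CellTiter-Glo, 30 min room temperature) after 24 h compound treatment at 37 C. LYMP2-026 lymphoblastoid line seeded at 2500 cells/well; AC50 derived by standard Hill equation.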

[9] = Cell Viability - LYMP1-002 - Assay at 24 hr (AID 993)
Method in brief: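 qHTS cytotoxicity at 24 h: CellTiter-Glo ATP luminescence in lymphoblastoid line LYMP1-002 incubated with compound at 37 °C. Concentration-response modeled with the Hill equation for AC50; tetraoctylammonium bromide served as positive control.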

Measured: outcome

NC(=O)c1ccccc1
inactive: all assays above

CC(=O)C(C)=O
inactive: all assays above
